In PubChem BioAssay one finds composite z-score and z-score data, which are given here for 4 compounds.

The structures appear in SMILES notation. Values joined by “and” are separate entries in the source; they are usually repeats but may differ in a detail not shown here. Equal entries are not always repeated. Active and inactive are the calls of the source. Unless noted, how the calls were made is not given here.

A short description of assay [1]: anti-His antibody binders, primary screen, artefact control for SMM control protein annotation, biochemical, small-molecule microarray, 635 nm fluorescence (AID 1128).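 Further: score merges feature fluorescence with signal-to-noise for each printed compound spot.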 Conditions: anti-His Alexa647 antibody binding, higher = more signal.
The subject of assay [2] is Human papillomavirus type 1a E7 protein (residues 1-88). Put plainly: HPV1a E7 small-molecule binders, primary screen, biochemical, small-molecule microarray, residues 1-88, 635 nm (AID 1129). Conditions: small-molecule microarray binding, fluorescence 635 nm; higher = more signal.
Assay [3] concerns the target Focal adhesion kinase 1 (Homo sapiens) (UniProt Q05397). Kind of assay: small-molecule microarray binders of FAK, primary screen, biochemical, 635/667 nm fluorescence, BSA, DTT (AID 1130).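 Further: composite of spot emission at 667 nm and signal to noise over triplicate slides.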 Conditions: PTK2 binding, 635 nm fluorescence, higher = more signal.
Assay [4] has as its system Fibrinogen (Alexa647-labelled). Put plainly: fibrinogen binders on compound microarrays, profiling panel, artefact control for SMM control-protein annotation, biochemical, small-molecule microarray, 635/667 nm fluorescence (AID 1131).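 Further: z-score merges 667 nm fluorescence with per-spot signal-to-noise over triplicate slides.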 Conditions: fibrinogen-A647 binding fluorescence, higher = more signal.
Assay [5] addresses Follistatin (Homo sapiens) (UniProt P19883). Put plainly: follistatin binders on small-molecule microarrays, primary screen, biochemical, small-molecule microarray, 635/667 nm fluorescence (AID 1132). Conditions: FST binding, 635 nm fluorescence, higher = more signal.
For assay [6], the target named is Fibroblast growth factor 2 (Homo sapiens) (UniProt P09038). Put plainly: FGF2 binders on small-molecule microarrays, primary screen, biochemical, small-molecule microarray, 635/667 nm fluorescence (AID 1133). Conditions: small-molecule microarray binding, FGF2, fluorescence 635/667; higher = more signal.
Assay [7] in a line: mitochondrial membrane potential change in A549 cells, profiling panel, cell-based, JC-1 fluorescence, basal, 24 h, 100 nL (AID 1138).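 Further: A549 lung adenocarcinoma cells under basal conditions with no added stimulus; test concentration not given here.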 Conditions: higher = more signal.
Another assay concerns Lefty1. Put plainly: Lefty1 binders on small-molecule microarrays, primary screen, biochemical, small-molecule microarray, 635/667 nm fluorescence (AID 1139). Conditions: small-molecule microarray binding, fluorescence 635/667; higher = more signal.
For assay [8], the system named is wheat germ agglutinin (Triticum aestivum), Alexa647-labelled. Put plainly: wheat germ agglutinin binders on compound microarrays, profiling panel, artefact control for SMM control-protein annotation, biochemical, small-molecule microarray, 635/667 nm fluorescence (AID 1140).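 Further: score merges 667 nm feature emission with signal to noise over triplicate slides.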 Conditions: WGA-A647 binding, 635 nm fluorescence, higher = more signal.
For assay [9], the target named is Luciferin 4-monooxygenase (Photinus pyralis) (UniProt P08659). Put plainly: firefly luciferase enzyme inhibitors, primary screen, biochemical, luminescence, purified enzyme, 2006 set (AID 1141).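 Further: cell-free assay with purified firefly luciferase at 100 ng per well in PBS; test concentration not given here.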 Conditions: SteadyGlo luminescence, 30 min, higher = more signal, called active from +8 up or from −8 down.
For assay [10], the system named is Wnt5a (protein binding on small-molecule microarray). Put plainly: Wnt5a binders on small-molecule microarray, primary screen, biophysical, 635/667 nm fluorescence (AID 1142).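 Further: fluorescence read at 667 nm with signal to noise per printed feature.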 Conditions: 635 nm fluorescence, higher = more signal.
Assay [11] can be described thus: cell viability in Huh7 cells, primary screen, cytotoxicity control for HCV replication inhibitor project, CellTiter-Glo luminescence, basal, 48 h (AID 1143).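 Further: Huh7 hepatoma cells carrying a hepatitis C replication reporter with no stimulus; test concentration not given here.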 Conditions: Huh7 HCV replicon, higher = more signal, called active from +8 up or from −8 down.
Assay [12] is described as follows: P. aeruginosa biofilm formation inhibitors, primary screen, PAO1 strain, BacTiter-Glo luminescence, LB-PBS (AID 1144). Conditions: 12 h, higher = more signal.
Assay [13] is described as follows: CREB reporter modulators without forskolin, primary screen, cell-based, PC12, CRE-LacZ reporter, unstimulated (AID 1145). Conditions: no forskolin, luminescence, 4.5 h, higher = more signal, called active from +8 up or from −8 down.
A short description of assay [14]: CREB reporter modulators under forskolin, primary screen, cell-based, PC12, CRE-LacZ reporter, forskolin-stimulated (AID 1146).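 Further: PC12 cells with 6xCRE LacZ reporter stimulated by forskolin 10 µM; beta-galactosidase reporter signal reflecting CREB driven transcription.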 Conditions: luminescence, 4.5 h, higher = more signal, called active from +8 up or from −8 down.
The target of assay [15] is Streptavidin (Streptomyces avidinii) (UniProt P22629). Put plainly: streptavidin binders on small-molecule microarray, primary screen, artefact control for SMM compound annotation, biophysical, 635/667 nm fluorescence (AID 1147).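 Further: signal reflects streptavidin binding to arrayed compounds as a control protein.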 Conditions: streptavidin binding, higher = more signal.
A short description of assay [16]: small-molecule binders of probe aInhba, primary screen, biochemical, small-molecule microarray, 635/667 nm fluorescence (AID 1148).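 Further: score merges 667nm spot fluorescence with signal-to-noise for antibody binding to printed compounds.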 Conditions: higher = more signal.
For assay [17], the target named is Torsin-1A (Homo sapiens) (UniProt O14656). Put plainly: torsin A binders from cell lysate, primary screen, small-molecule microarray, wild-type, 635/667 nm (AID 1149). Conditions: COS7 hTOR1A-WT lysate, 635 nm fluorescence, higher = more signal.
Assay [18] shares this target. Put plainly: small-molecule binders of mutant TOR1A in lysate, primary screen, cell lysate, small-molecule microarray, COS7 lysate, 635/667 nm fluorescence (AID 1150).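 Further: score pools 667 nm emission and signal to noise measuring lysate protein binding.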 Conditions: COS7 hTOR1A mutant lysate, 635 nm fluorescence, higher = more signal.
The test system of assay [19] is Sonic hedgehog protein (Shh). Kind of assay: small-molecule binders of Shh protein, primary screen, biochemical, small-molecule microarray, 635/667 nm fluorescence (AID 1151).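 Further: Shh protein binding to compounds spotted on small-molecule microarray slides; score combines spot fluorescence intensity with signal-to-noise across triplicate slides.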 Conditions: small-molecule microarray binding, 635 nm fluorescence; higher = more signal.

Sequence of Focal adhesion kinase 1 (Homo sapiens) (Q05397 whole entry, looked up): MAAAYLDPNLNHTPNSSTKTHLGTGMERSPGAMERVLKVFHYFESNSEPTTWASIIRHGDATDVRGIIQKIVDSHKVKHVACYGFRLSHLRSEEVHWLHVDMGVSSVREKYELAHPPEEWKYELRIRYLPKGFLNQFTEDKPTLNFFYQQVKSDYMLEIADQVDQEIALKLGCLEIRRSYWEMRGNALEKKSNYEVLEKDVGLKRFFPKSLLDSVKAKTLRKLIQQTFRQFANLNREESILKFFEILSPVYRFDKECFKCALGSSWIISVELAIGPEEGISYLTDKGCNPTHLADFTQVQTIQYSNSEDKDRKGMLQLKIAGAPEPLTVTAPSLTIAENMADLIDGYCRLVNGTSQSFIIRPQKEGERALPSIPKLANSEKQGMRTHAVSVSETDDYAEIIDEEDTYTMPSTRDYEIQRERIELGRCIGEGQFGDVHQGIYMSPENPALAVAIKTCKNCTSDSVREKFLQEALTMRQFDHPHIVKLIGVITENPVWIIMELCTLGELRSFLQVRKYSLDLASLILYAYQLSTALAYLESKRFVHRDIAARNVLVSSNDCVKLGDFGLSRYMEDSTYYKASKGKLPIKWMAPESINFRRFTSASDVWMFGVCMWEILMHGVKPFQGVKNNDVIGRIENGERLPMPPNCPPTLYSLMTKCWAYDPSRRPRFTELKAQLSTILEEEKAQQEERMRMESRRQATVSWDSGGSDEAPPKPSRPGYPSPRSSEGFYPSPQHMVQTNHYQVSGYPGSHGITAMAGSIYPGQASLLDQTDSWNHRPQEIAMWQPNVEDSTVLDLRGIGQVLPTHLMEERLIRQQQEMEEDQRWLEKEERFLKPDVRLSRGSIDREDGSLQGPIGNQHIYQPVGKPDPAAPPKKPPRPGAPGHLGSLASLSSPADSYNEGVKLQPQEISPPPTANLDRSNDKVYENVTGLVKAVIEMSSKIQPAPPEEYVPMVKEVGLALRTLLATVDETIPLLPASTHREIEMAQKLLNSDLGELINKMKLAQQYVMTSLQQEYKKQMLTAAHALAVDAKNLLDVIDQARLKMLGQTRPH
Sequence of Follistatin (Homo sapiens) (P19883 whole entry, looked up): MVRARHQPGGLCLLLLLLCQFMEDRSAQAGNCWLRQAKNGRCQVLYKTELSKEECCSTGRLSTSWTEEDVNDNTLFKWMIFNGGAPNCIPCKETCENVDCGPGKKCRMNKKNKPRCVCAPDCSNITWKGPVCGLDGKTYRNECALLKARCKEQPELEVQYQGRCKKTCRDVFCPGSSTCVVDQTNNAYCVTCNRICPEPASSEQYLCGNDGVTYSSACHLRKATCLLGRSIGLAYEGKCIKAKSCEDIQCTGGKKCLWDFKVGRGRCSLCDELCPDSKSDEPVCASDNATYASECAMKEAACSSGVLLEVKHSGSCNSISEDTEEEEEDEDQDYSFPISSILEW
Sequence of Fibroblast growth factor 2 (Homo sapiens) (P09038 whole entry, looked up): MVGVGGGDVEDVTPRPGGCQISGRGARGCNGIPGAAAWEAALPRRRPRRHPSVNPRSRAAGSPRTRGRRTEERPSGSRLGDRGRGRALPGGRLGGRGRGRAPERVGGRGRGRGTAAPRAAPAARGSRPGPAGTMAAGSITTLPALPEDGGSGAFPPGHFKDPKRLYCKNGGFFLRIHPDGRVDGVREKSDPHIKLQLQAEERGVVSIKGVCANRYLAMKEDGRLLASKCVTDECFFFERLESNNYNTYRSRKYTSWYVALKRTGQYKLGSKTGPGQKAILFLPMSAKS
Sequence of Streptavidin (Streptomyces avidinii) (P22629 whole entry, looked up): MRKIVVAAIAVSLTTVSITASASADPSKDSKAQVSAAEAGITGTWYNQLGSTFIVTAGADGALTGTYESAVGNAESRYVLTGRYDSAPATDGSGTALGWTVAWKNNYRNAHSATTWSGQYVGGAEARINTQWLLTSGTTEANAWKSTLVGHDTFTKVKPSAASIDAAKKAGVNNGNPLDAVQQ
Sequence of Luciferin 4-monooxygenase (Photinus pyralis) (P08659 whole entry, looked up): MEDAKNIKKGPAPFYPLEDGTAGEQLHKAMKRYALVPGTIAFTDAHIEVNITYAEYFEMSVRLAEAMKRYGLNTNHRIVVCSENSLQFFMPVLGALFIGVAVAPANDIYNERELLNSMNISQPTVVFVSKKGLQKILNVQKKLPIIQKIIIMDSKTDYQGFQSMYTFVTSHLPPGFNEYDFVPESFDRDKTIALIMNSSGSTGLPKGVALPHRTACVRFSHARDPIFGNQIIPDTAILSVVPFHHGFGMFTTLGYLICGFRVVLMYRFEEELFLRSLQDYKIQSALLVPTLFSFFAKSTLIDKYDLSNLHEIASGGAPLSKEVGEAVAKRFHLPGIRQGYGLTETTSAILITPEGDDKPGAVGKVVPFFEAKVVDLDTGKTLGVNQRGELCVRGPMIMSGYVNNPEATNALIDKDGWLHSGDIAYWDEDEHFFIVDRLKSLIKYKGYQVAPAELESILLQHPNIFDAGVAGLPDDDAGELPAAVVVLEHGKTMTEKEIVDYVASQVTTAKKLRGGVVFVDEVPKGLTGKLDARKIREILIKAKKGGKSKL
Sequence of Torsin-1A (Homo sapiens) (O14656 whole entry, looked up): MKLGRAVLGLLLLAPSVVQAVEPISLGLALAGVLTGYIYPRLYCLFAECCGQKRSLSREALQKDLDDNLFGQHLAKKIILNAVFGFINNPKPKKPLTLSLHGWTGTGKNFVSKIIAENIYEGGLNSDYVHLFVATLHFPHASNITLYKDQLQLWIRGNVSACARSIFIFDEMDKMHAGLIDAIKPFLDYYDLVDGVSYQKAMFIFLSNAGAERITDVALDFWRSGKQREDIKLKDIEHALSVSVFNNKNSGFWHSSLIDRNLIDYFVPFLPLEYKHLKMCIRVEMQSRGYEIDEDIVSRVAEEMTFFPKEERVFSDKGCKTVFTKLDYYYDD

For `C=CCN(C(=O)C1N(CCOCCO)C(=O)C2C(C(=O)O)C3C=CC21O3)c1ccc(OC)cc1` (stereo not given), the composite z-score in [1] is -0.576 and -1.3; in assay [2] it was -1.57 and -1.78; in [3] it was 0.748 and -0.878; in [4], -1.13 and -2.1; in [5], -2.1 and -2.52; in assay [6], -0.792 and -1.54. Moreover, the composite z-score was -2.56 and -2.64 in the assay with Lefty1; -0.937 and -1.41 in [8]; -0.571 and -0.317 in [10]; -1.35 and -1.27 in [15]; -0.186 and -0.296 in assay [16]; -1.81 and -2.21 with Torsin-1A (Homo sapiens) [17]. Besides, the composite z-score with Torsin-1A (Homo sapiens) [18] is -1.91 and -1.9; in [19], -1.31 and -0.761. For the same compound, the z-score was 0.154 and 0.454 in assay [7]; -0.505 (inactive) and -0.392 (inactive) in assay [9]; -0.769 (inactive) and -0.89 (inactive) in assay [11]; 0.0762 (inactive) and 0.0838 (inactive) in [12]; 0.329 (inactive) and 0.463 (inactive) in assay [13]; 0.373 (inactive) and -0.121 (inactive) in assay [14].
For the compound `C[N+](C)(C)CCCCNC(=O)[C@@H]1C[C@@H]2C(=O)N[C@@H](CCCC[N+](C)(C)C)C(=O)N2[C@@H]1c1cccc(OCCO)c1`, the composite z-score is 2.73 and 2.55 in assay [1]; 0.905 and -0.426 in assay [2]; -0.791 and -0.306 in [3]; -0.355 and 0.553 in [4]; 1.54 and 1.48 in assay [5]; 1.94 and 1.9 in assay [6]. For the same compound, the composite z-score in the assay with Lefty1 was 1.73 and 1.55; in assay [8] it was 0.284 and 0.68; in assay [10], 1.07 and 0.542; in [15], 0.0255 and -0.695; in [16] it was -0.05 and -0.0413; with Torsin-1A (Homo sapiens) [17] it was 2.06 and 0.536. The composite z-score with Torsin-1A (Homo sapiens) [18] is 2.17 and 1.72; in [19] it was 2.31 and 2.25. The z-score in [7] was 0.725 and 1.07; in [9] it was -1.56 (inactive) and -1.48 (inactive); in [11] it was -0.219 (inactive) and 0.0262 (inactive); in assay [12], 0.78 (inactive) and -0.351 (inactive); in assay [13], -0.264 (inactive) and 0.692 (inactive); in assay [14] it was -1.09 (inactive) and -0.277 (inactive).
For `C=CCN(Cc1ccccc1)C(=O)C1N(c2c(Cl)cccc2CO)C(=O)C2C(C(=O)O)C3C=CC21O3` (stereo not given), the composite z-score in assay [1] was -1.57 and -1.25; in [2], -2.28 and -0.762; in assay [3], -1.12 and -0.942; in assay [4], -1.61 and -1.28; in assay [5] it was -2.48 and -2.78; in assay [6], -1.21 and -1.62. In addition, the composite z-score in the assay with Lefty1 is -3.16 and -3; in assay [8] it was -1.9 and -1.22; in assay [10], -0.597 and -1.05; in [15] it was -1.38 and -2.19; in [16], -0.182 and -0.364; in the assay with Torsin-1A (Homo sapiens) [17], -0.986 and -1.77. The composite z-score in the assay with Torsin-1A (Homo sapiens) [18] is -1.2 and -1.14; in assay [19], -0.796 and -0.69. Besides, the z-score in assay [7] was 1.29 and -0.936; in assay [9] it was -1.28 (inactive) and 1.17 (inactive); in [11], -0.634 (inactive) and -0.0943 (inactive); in assay [12], -2.23 (inactive) and -0.0736 (inactive); in assay [13], -0.619 (inactive) and -0.216 (inactive); in assay [14], -1.1 (inactive) and 0.577 (inactive).
Take `C=C[C@H](C)[C@@H](O)c1ccc(OCCO)cc1`: the composite z-score in assay [1] was -0.419 and 0.713; in assay [2], -1.38 and -0.449; in assay [3], -0.996 and -0.139; in assay [4] it was -1.48 and 0.462; in assay [5], 0.42 and 0.345; in assay [6] it was 0.036 and -0.488. For the same compound, the composite z-score in the assay with Lefty1 is -0.931 and 0.134; in assay [8], -0.449 and 0.106; in assay [10] it was -0.827 and -0.751; in assay [15], 0.129 and -0.772; in [16] it was -0.37 and -0.208; with Torsin-1A (Homo sapiens) [17] it was -1.96 and -1.8. Further, the composite z-score with Torsin-1A (Homo sapiens) [18] was -2.09 and -1.25; in [19] it was 0.134 and 0.524. Also, the z-score is -0.459 and 1.14 in assay [7]; -3.17 (inactive) and -4 (inactive) in [9]; -1.64 (inactive) and 0.216 (inactive) in assay [11]; 0.0711 (inactive) and -0.987 (inactive) in assay [12]; -0.883 (inactive) and 0.861 (inactive) in [13]; -0.783 (inactive) and -0.722 (inactive) in assay [14].
